According to PubChem BioAssay AID2673 (National Center for Advancing Translational Sciences (NCATS), 2010):
Inconclusive results are not listed. Calls of active or inactive are those of the source. The call rests on the fitted dose curve; in most records, active means well fitted activation curve with a large enough effect; inconclusive means small, poorly fitted or top-dose-only effect; inactive means no such curve, though single readings can be large or run the other way.

Assay: qHTS Multiplex Assay to Identify Dual Action Probes in a Cell Model of Huntington: Cytoprotection confirmation (ATP)
Settings: PC12 HttQ103 induced, ATP luminescence 40 h; series mostly up to 46.1 µM; cytoprotection, positive = protection: at the top concentration
From the text: NIH Chemical Genomics Center [NCGC]
NIH Molecular Libraries Probe Production centers Network [MLPCN]
Assay Submitter (PI): Wei Zheng
Huntington's disease is a neurodegenerative disorder caused by a trinucleotide repeat expansion in Exon 1 of the Huntingtin gene. The CAG trinucleotide encodes glutamine and polyglutamine expansions cause cell death in selective areas of the brain. Huntington polyglutamine repeats have the tendency to form aggregates which are observable in later stages of the disease. The exact nature of the aggregates, whether toxic, protective, or insignificant, is unclear.
A stable PC12 cell line containing a gene fusion of Exon 1 of the Huntingtin gene linked to GFP under the control of the inducible ecdysone promoter were used as the cell-based model of Huntington Disease for high throughput screening. Exon 1 of the Huntingtin gene contained an expansion of 103 polyglutamines (Q103) which, when expressed, caused cell death and distinct, bright GFP aggregates. The amount of cell death and the size and intensity of GFP aggregates increased over time and induction level. The cell death were quantified with a measurement of ATP content in the cells. A maximal 40-50% of cell death was observed when the Huntington gene was induced in this cell line.
We optimized this assay in a homogeneous 1536 well format. A quantitative high throughput screen (qHTS) was conducted on the PC12 cells which were induced to express the toxic fusion construct. Small molecules which prevented cell death were identified by using a luminescent ATP quantification method (Perkin Elmer's ATPlite).
PC12 cells stably containing a construct with an ecdysone inducible promoter expressing GFP fused to the exon 1 of HTTQ103 (Huntington protein which containing a 103 ployglutamine expansion) were used.
NCGC Assay Protocol Summary:
Sequence, Parameter, Description
1, Reagent, 5 uL 1500 cells/well 1536 TC treated White clear bottom plate
2, Compound, 23 nL Tebufenozide inducer (100 nM final) to all columns
3, Compound, 23 nL 40 uM to 0.5 nM Libraries
5, Reagent, 5 ul ATPLite cell death assay reagent
6, Detector, 4 sec integration with a Viewlux Luminescent
Media consisted of phenol red free DMEM + 5% equine serum (Hyclone # SH30072.03 ), 5% supplemented Bovine Calf Serum (Hyclone # SH30074.03 ), 1x pen/strep, no G418

cytoprotection, positive = protection, inactive:
CCOC(=O)c1sc2nc(N3CCOCC3)c3c(c2c1N)CC(C)(C)N(C)C3 -12.7%
COc1ccc(C(=O)C(CN2CCOCC2)c2ccccc2)cc1 (stereo not given) 142%
Cc1nnc2n1N=CC=C(c1ccccc1)S2 28.2%
COc1c(F)c(F)c(C(=O)Nc2ccc3oc(-c4ccncc4)nc3c2)c(F)c1F -2.97%
Cc1csc(N/N=C/c2ccc(O)c([N+](=O)[O-])c2)n1 -43.6%
C#CCN(C)CCCOc1ccc(Cl)cc1Cl 24.5%
CNCCCN1c2ccccc2CCc2ccccc21 -12.1%
COc1cc(Cc2cnc(N)nc2N)cc(OC)c1OC 1.87%
COc1cc(NC(=O)c2cc3nc(C)cc(C)n3n2)c(OC)cc1Cl -22.2%
Cn1nnnc1Sc1ncnc2scc(-c3ccc(N)cc3)c12 6.19%
NC(=O)C1CCN(CCC(=O)Nc2ccc(Br)cc2)CC1 -5.63%
O=Nc1c(-c2c(O)[nH]c3ccccc23)[nH]c2ccccc12 -39.2%
NC(=O)c1sc2nc3c(c(-c4cccs4)c2c1N)CCCCC3 -0.102%
CN1C(=O)C2(c3ccccc31)C1CCCC=C1C(C#N)=C(N)C2(C#N)C#N (stereo not given) 5.27%
O=c1c2ccccc2nnn1CSc1ncnc2ccccc12 12%
CCc1nc(SCC(=O)Nc2nc3c(s2)CCCC3)c2ccccc2n1 -1.68%
C=C(C)C(=O)OCCCCCCOc1ccc(C(=O)O)cc1 1.06%
O=C(Nc1ccc(Cl)cc1C(F)(F)F)C(Sc1cccc[n+]1[O-])c1ccccc1 (stereo not given) 20.7%
Cn1nnnc1Sc1ncnc2scc(-c3ccccc3F)c12 27.7%
CCN(Cc1ccncc1)C(=O)c1cc(Br)cc(Br)c1O -3.56%
CC(=O)c1n[nH]nc1NC(=O)c1ccccc1 -12.5%
C[C@]12CC[C@@H]3c4ccc(OC(=O)c5ccccc5)cc4CC[C@H]3[C@@H]1CC[C@@H]2O -43.4%
Cn1nnnc1Sc1ncnc2scc(Br)c12 -109%
O=C(O)/C=C/C(O)c1ccc(Cl)cc1 (stereo not given) -13.1%
CN1C(=O)NC(NC(=O)c2cccs2)(C(F)(F)F)C1=O (stereo not given) 8.42%
CCC(=O)OCCCCCCOc1ccc(C(=O)O)cc1 -1.38%
O=C(c1ccccc1)c1ccc2n1CCC2C(=O)O (stereo not given) 5.43%
COc1ccc2cc3cc(C(=O)NCc4ccco4)oc3nc2c1 -30.7%
CC(=O)Oc1cccc(C(=O)O)c1OC(C)=O -18.4%
Fc1cccc(Cl)c1Cn1nnc2c(-n3ccnc3)ncnc21 7.87%
Cn1nnnc1Sc1ncnc2scc(-c3ccc(Cl)cc3)c12 -97.3%
COc1ccc(NC(=O)c2sc(SC)nc2N)cc1 -9.58%
COc1ccc(C(=O)Cc2ccc(OC)c(OC)c2)cc1 -11.5%

Potency, active:
Cn1nnnc1Sc1ncnc2scc(-c3ccccc3)c12 25.1 µM
COc1ccc(-c2csc3ncnc(Sc4nnnn4C)c23)cc1 25.1 µM
CC(=O)c1ccccc1-c1csc2ncnc(Sc3nnnn3C)c12 31.6 µM
Cn1nnnc1Sc1ncnc2scc(-c3cccc(C#N)c3)c12 12.6 µM
Cn1nnnc1Sc1ncnc2scc(-c3cccc(C(F)(F)F)c3)c12 14.1 µM
Cn1nnnc1Sc1ncnc2scc(-c3cccs3)c12 10 µM
Cn1nnnc1Sc1ncnc2scc(-c3ccccc3Cl)c12 31.6 µM
